# Measurements from PubChem BioAssay (NCI).
# The panel holds about 83,000 compounds, 20% with a hit somewhere; the sample as a whole holds those more often.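 Activity criterion: percent growth below 10, measured after cells in 96-well plates were exposed to a single compound concentration for 48 hours.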 Calls of active or inactive are those of the source.
# Tested on: SF-295 CNS
# Assay: NCI-60 one-dose screen, 48 h (100 = growth as untreated, 0 = no growth, -100 = all killed)
# Conditions: 10 µM unless noted
row,SMILES,growth
1,COc1ccc(N=C2CSc3nnc(-c4cc(F)c(Cl)cc4Cl)n3N2)cc1,-16.2% (active)
2,Nc1c(C(=O)Nc2cccc(Cl)c2)sc2nc3c(cc12)C(=O)CCC3,-20.2% (active)
3,COc1ccc(CNc2c3ccccc3nc3ccc(OC)cc23)cc1,19.4% (inactive)
4,CCOC(=O)c1cc(C(=O)OCC)c(C)nc1C,107% (inactive)
5,NC(=O)N/N=C\c1ccc([N+](=O)[O-])o1,97.7% (inactive)
6,Cc1ccc(NC(=O)c2sc3nc4c(cc3c2N)C(=O)CCC4)cc1Cl,80% (inactive)
7,COc1ccc(-n2c(COc3ccc(F)cc3)n[nH]c2=S)cc1,74.1% (inactive)
8,COc1ccccc1-[n+]1cc(-c2ccc(-c3ccccc3)cc2)n2c1CCCCC2,-1.81% (active)
9,Nc1cc(C(=O)O)cc(C(=O)O)c1,113% (inactive)
10,CN(C)c1nc(-c2cccs2)n2nc(-c3ccco3)cc2n1,106% (inactive)
11,O=C(Nc1cccc(-n2ccc3c(NC(=O)c4ccccc4)nccc32)c1)c1ccc(N2CCOCC2)c(C(F)(F)F)c1,-15.4% (active)
12,CNC(=O)c1c(NC(=O)c2ccc(C(C)C)cc2)sc2c1CCC(=O)C2,-29.4% (active)
13,CC(CN1CCN(CC(C)Nc2ccnc3cc(Cl)ccc23)CC1)Nc1ccnc2cc(Cl)ccc12 (stereo unspecified),-48.2% (active)
14,Cc1c2c(cc3c1[nH]c1ccccc13)C=NCC2,92.4% (inactive)
15,CC(C)c1ccc2c(c1)CCC1C2CCCC1(C)NCc1ccccc1 (stereo unspecified),96.7% (inactive)
16,CC1(C)OC2OC3C(CN)OC(c4ccccc4)OC3C2O1 (stereo unspecified),123% (inactive)
